# An excerpt weighted towards active compounds, which were near 19% of everything screened.
# DT40 TDP1 no CPT = qHTS for Inhibitors of human tyrosyl-DNA phosphodiesterase 1 (TDP1): qHTS in cells in absence of CPT; DT40 Tdp1-/- hTDP1 cells, no CPT, ATP luminescence, 48 h; Potency, µM (highest dose often 46.2 µM), for the others: at the highest dose activity change, negative = growth inhibition, actives largely listed as inhibitors; hit rate 15% among 420,000; note: potency is the fitted concentration of half-maximal effect; nearly all actives have a fitted effect of over 55% in size
#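 Luminescent ATP content (CellTiter-Glo) served as the growth readout. Knockout chicken DT40 cells expressing human TDP1 were exposed to compounds without camptothecin for a minimum 48 hr at 37 °C.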
# uPA surface inh = qHTS for Inhibitors of Cell Surface uPA Generation; cell surface uPA generation assay, qHTS; Potency, µM (top dose mostly 38.3 µM), inactives show at the highest dose activity change, negative = inhibition, actives largely listed as inhibitors; hit rate 0.31% among 330,000; AID 540303, 2011; active = well fitted inhibition curve with a large enough effect; inconclusive = small, poorly fitted or top-dose-only effect; inactive = no such curve, though single readings can be large or run the other way; tested in mouse RAW 264.7 cells; note: potency is the fitted concentration of half-maximal effect; nearly all actives have a fitted effect of over 55% in size
# TDP1 cell CPT = qHTS for Inhibitors of human tyrosyl-DNA phosphodiesterase 1 (TDP1): qHTS in cells in presence of CPT | Potency, µM (highest dose often 46.2 µM), without a hit: at the highest dose activity change, negative = growth inhibition, most hits filed as inhibitors | AID 686979, 2013 | chicken DT40 Tdp1-/-;hTDP1 cells + 20 nM CPT, ATP luminescence, 48 h | hit rate 12% among 420,000; note: potency is the fitted concentration of half-maximal effect; nearly all actives have a fitted effect of over 55% in size
#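 Cell growth measured by CellTiter-Glo luminescence after a minimum 48 h, 37 C compound exposure with 20 nM CPT in Tdp1-knockout DT40 cells stably expressing hTDP1, seeded 400/well; qHTS titration format.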
# IL-1B inflam inh = qHTS for Inhibitors of Inflammasome Signaling: IL-1-beta AlphaLISA Primary Screen | THP-1 LPS/ATP IL-1B secretion, AlphaLISA, 16 h; stronger effect = lower value | activity change, % at 57.5 µM | hit rate 4.7% among 360,000 | AID 743279, 2014; in the data active = activity change below about -50%; inconclusive = mostly about -30% to -49%
#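 THP-1 cells pretreated 1 hr with compounds (up to 57.5 uM final), then stimulated with LPS (250 ng/mL final) plus ATP (1.25 mM final); secreted IL-1B measured by AlphaLISA after 16 hr, decreased signal indicating inhibition.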
# HT1080 IDH1KD tx = qHTS for induction of synthetic lethality in tumor cells producing 2HG: qHTS for the HT-1080-IDH1KD cell line | HT-1080 IDH1 knockdown viability, ATP luminescence, 48 h | AID 686971, 2013 | hit rate 2% among 360,000 | Potency, µM (series often up to 46.1 µM), without a hit: at the highest dose activity, negative = toxicity, hits mostly cytotoxic;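 note: potency is the fitted concentration of half-maximal effect; 0% = DMSO wells and -100% = cell-free medium wells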
#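 Luminescent ATP read-out (CellTiter-Glo, 10 min at room temperature) after 48 h compound exposure at 37 °C gave viability of IDH1-knockdown HT-1080 cells. Activity was normalised to DMSO and cell-free wells, then fitted as concentration-response curves.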
# HT1080NT lethal = qHTS for induction of synthetic lethality in tumor cells producing 2HG: qHTS for the HT-1080-NT fibrosarcoma cell line. hit rate 1.6% among 360,000. HT-1080-NT fibrosarcoma viability, CellTiter-Glo ATP luminescence, 48 h. AID 686970, 2013. Potency, µM (series often up to 46.1 µM), for the others: top-dose activity, negative = less viability, usual class: cytotoxic;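 note: NT is the 2HG producing partner of a matched IDH1 knockdown line; potency is the fitted concentration of half-maximal effect; 0% = DMSO-treated cells and -100% = media-only wells without cells; nearly all actives have a fitted effect of over 55% in size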
#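 Read-out is CellTiter-Glo luminescence after 10 minutes at room temperature, following 48 hours' compound treatment of HT-1080-NT cells (750 cells/well, RPMI, 5% FBS, 37 degrees C).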
# An asterisk follows results filed as active; ? = inconclusive; · = no result given; [ ] = remark or other dose. Unless noted, calls come from the whole dose curve; as a rule, active = well fitted curve in the direction sought with a large enough effect; inconclusive = small, poorly fitted or top-dose-only effect, or another doubt; inactive = no such curve, though single readings can be large; an effect the other way counts as inactive or inconclusive. Unless noted, % is set by controls: 0 for no effect and ±100 for the full control effect.
SMILES,DT40 TDP1 no CPT,uPA surface inh,TDP1 cell CPT,IL-1B inflam inh,HT1080 IDH1KD tx,HT1080NT lethal
COc1ccc(F)cc1COc1nc(C)nc2ccccc12,18µM*,0%,?,12,-7%,-2%
CC1CCCC(C)N1C(=O)COC(=O)CNS(=O)(=O)c1ccc2ccccc2c1 (configuration not stated),5%,·,-3%,16,3%,2%
COc1ccc(C(C)C)cc1S(=O)(=O)NCCc1c(C)[nH]c2c(Cl)cccc12,?,·,29µM*,·,·,·
CC(C)(C)NC(=S)N1CCC(C(=O)c2ccc(F)cc2)CC1,6%,13%,0%,38,4%,-1%
COc1cc(C2CC(=O)Nc3cc4c(cc32)OCO4)cc(OC)c1O (configuration not stated),?,·,3%,·,·,·
O=C(c1cc(COc2ccc(F)cc2F)on1)N1CC2C[C@@H]3CC1C[C@H](C2)C3,2.6µM*,-2%,6.5µM*,-98*,-12%,-4%
COc1cc(OC)cc(OC(=O)C2CCN(C(=O)c3ccc(F)cc3)CC2)c1,-25%,-3%,-14%,16,-9%,-8%
O=C(CNc1cccc(C(F)(F)F)c1)N/N=C/c1cccc(Br)c1,?,2%,18µM*,-16,15%,22%
O=C(O)C1C2CCC(C2)C1C(=O)NCCc1ccccc1 (configuration not stated),18%,6%,3%,14,-11%,-7%
CC(=O)Nc1cccc(-c2cn3ccc(C)cc3n2)c1,-8%,?,-16%,-7,-4%,-6%
C#CCN(C[C@H]1[C@H](OC(=O)NCc2ccccc2F)[C@H](OC(=O)NCc2ccccc2F)C[C@H]2C(=O)N(c3ccccc3)C(=O)[C@@H]12)S(=O)(=O)c1ccc(C)cc1,?,·,-13%,-20,-1%,-8%
CCCOc1ccc(CNC(=O)c2oc3ccc4c(c3c2C)C(=O)CC(C)(CC)O4)cc1 (configuration not stated),16µM*,·,16µM*,·,·,·
CCC(C)Nc1ccc(NC(C)CC)cc1 (configuration not stated),-86%,?,4.1µM*,?,9.2µM*,3.7µM*
COc1cc2c(cc1OC)C1(O)C(=O)c3ccc(O)c(C(=O)O)c3OC1CO2 (configuration not stated),-9%,·,?,·,·,·
COc1ccc(-c2nc(-c3ccncc3)no2)cc1,-21%,-11%,0%,1,-1%,12%
CCN(CC(=O)Nc1ccc(NC(C)=O)cc1)C(=O)/C=C/c1cn(-c2ccccc2)nc1-c1ccc(C)cc1,21µM*,0%,?,?,-24%,-27%
Cc1ccc(C(=O)N(Cc2cc3cc4c(cc3nc2N2CCOCC2)CCC4)CC2CCCO2)s1 (configuration not stated),-22%,·,11%[9.04 µM],·,·,·
Cc1ccccc1CN1CCC(CNC(=O)C2CCCN(c3ncnc4c3nc3n4CCCCC3)C2)CC1 (configuration not stated),?,-7%,?,-86*,?,?
COc1ccc(N2CCN(S(=O)(=O)c3csc(C(N)=O)c3)CC2)cc1,-5%,·,-15%,·,·,·
CCC1CCCCN1CCCNC(=O)Cn1c(=O)c2cccn2c2cccnc21 (configuration not stated),-1%,4%,-6%,-22,-5%,-2%

# Bioassay records: PubChem BioAssay, National Center for Advancing Translational Sciences (NCATS)
